# Measurements published in PubChem BioAssay AID2673 (National Center for Advancing Translational Sciences (NCATS), 2010).
# Records with an inconclusive call do not appear. A number with no mark means an inactive call. Active and inactive are the calls of the source. The call rests on the fitted dose curve; in most records, active means well fitted activation curve with a large enough effect; inconclusive means small, poorly fitted or top-dose-only effect; inactive means no such curve, though single readings can be large or run the other way.
# Assay: qHTS Multiplex Assay to Identify Dual Action Probes in a Cell Model of Huntington: Cytoprotection confirmation (ATP)
# Settings: PC12 HttQ103 induced, ATP luminescence 40 h; series mostly up to 46.1 µM; cytoprotection, positive = protection: at the top concentration
# How it was run: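 Cell survival measured by luminescent ATP content (ATPlite) in tebufenozide-induced (100 nM) PC12 HTTQ103-GFP cells treated with compounds, in phenol red-free DMEM with equine and calf serum.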
SMILES,Potency,"cytoprotection, positive = protection [%]"
Cc1ccc(-c2csc3ncnc(Sc4nnnn4C)c23)cc1,35.5 µM (active),–
COc1cc(NC(=O)c2cc3nc(C)cc(C)n3n2)c(OC)cc1Cl,–,-22.2
Cn1nnnc1Sc1ncnc2scc(-c3ccc(F)cc3)c12,25.1 µM (active),–
NC(=O)C1CCN(CCC(=O)Nc2ccc(Br)cc2)CC1,–,-5.63
CC(=O)c1n[nH]nc1NC(=O)c1ccccc1,–,-12.5
COc1cccc(C(=O)Nc2ccc(F)c(F)c2F)c1,–,-15.2
O=C(N/N=C/c1ccc(O)c(O)c1)c1ccc(CSc2cccc3cccnc23)cc1,–,-39
CC(C(=O)O)c1ccc(N2Cc3ccccc3C2=O)cc1 (configuration not stated),–,-67.7
COc1ccc(NC(=O)c2sc(SC)nc2N)cc1,–,-9.58
O=c1c2ccccc2nnn1CSc1ncnc2ccccc12,–,12
Cn1nnnc1Sc1ncnc2scc(-c3ccc4ccccc4c3)c12,12.6 µM (active),–
Cn1nnnc1Sc1ncnc2scc(-c3ccc(C(=O)OC(C)(C)C)cc3)c12,–,-75.7
O=C(Nc1ccc(Cl)cc1C(F)(F)F)C(Sc1cccc[n+]1[O-])c1ccccc1 (configuration not stated),–,20.7
NC(=O)c1sc2nc3c(c(-c4cccs4)c2c1N)CCCCC3,–,-0.102
CC(=O)Nc1ccc(S(=O)(=O)N2CCSC2c2ccccc2)cc1 (configuration not stated),–,9.67
Fc1ccc(N2CCN(c3ncnc4nc[nH]c34)CC2)cc1,–,-30.4

SMILES,Potency,"cytoprotection, positive = protection [%]"
CC(C(=O)O)c1ccc(CC2CCCC2=O)cc1 (configuration not stated),–,-43.9
CC(=O)c1cccc(-c2csc3ncnc(Sc4nnnn4C)c23)c1,10 µM (active),–
Cn1nnnc1Sc1ncnc2scc(-c3ccsc3)c12,11.2 µM (active),–
CCN(Cc1ccncc1)C(=O)c1cc(Br)cc(Br)c1O,–,-3.56
O=C(c1ccccc1)c1ccc2n1CCC2C(=O)O (configuration not stated),–,5.43
N#CCCn1c(Cl)nc2ccccc21,–,-11.9
O=C(O)c1cc(=O)c2ccc(Cl)cc2[nH]1,–,8.97
Cn1nnnc1Sc1ncnc2scc(-c3cccc(C#N)c3)c12,12.6 µM (active),–
Cn1nnnc1Sc1ncnc2scc(-c3cccc(N)c3)c12,–,3.36
Cc1ccccc1N=C(N)Nc1ccccc1C,–,-20.4
Cc1cccc(/C=N/NC(=O)c2cc3c(s2)-c2ccccc2CC3)c1,–,-29.8
COc1cc(Cc2cnc(N)nc2N)cc(OC)c1OC,–,1.87
C=C(C)C(=O)OCCCCCCOc1ccc(C(=O)O)cc1,–,1.06
Cn1nnnc1Sc1ncnc2scc(-c3cccc([N+](=O)[O-])c3)c12,25.1 µM (active),–
CCOC(=O)c1noc(C)c1C(=O)Nc1cccc(F)c1,–,-11.4
O=C(O)/C=C/C(O)c1ccc(Cl)cc1 (configuration not stated),–,-13.1
